Compound activity deposited in PubChem by National Center for Advancing Translational Sciences (NCATS).
N370S GC = qHTS Assay for Inhibitors and Activators of N370S glucocerebrosidase as a Potential Chaperone Treatment of Gaucher Disease; N370S GC spleen homogenate, 4MU-glucoside fluorescence; Potency, µM (top dose mostly 59.4 µM), most hits filed as inhibitors; 330,000 tested, 0.092% active; AID 2101, 2009
GAA glycogen mod = qHTS Assay for Inhibitors and Activators of Human alpha-Glucosidase Cleavage of Glycogen; Potency, µM (top dose mostly 76.4 µM), most hits filed as inhibitors; AID 2100, 2009; 300,000 tested, 0.38% active; recombinant GAA, glycogen substrate, Amplex Red glucose oxidase fluorescence; Lysosomal alpha-glucosidase (Homo sapiens), P10253;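 also: the screen sought inhibitors and activators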
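Recombinant human alpha-glucosidase (4 nM final) hydrolysed bovine liver glycogen (30 ug) for 40 min at 37 C in pH 5.0 citrate/phosphate with 0.01% Tween-20. Released glucose detected by glucose oxidase/Amplex Red, Ex 573/Em 610 nm. Compounds up to 77 uM; AC50 from Hill fits.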
aGlu spleen mod = qHTS Assay for Inhibitors and Activators of Human alpha-Glucosidase From Spleen Homogenate | human spleen homogenate, 4-MU-alpha-glucoside fluorescence | Potency, µM (doses to about 79.9 µM), actives largely listed as inhibitors | 240,000 tested, 0.006% active | AID 2112, 2009
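Human spleen homogenate (1 ug) with 4-methylumbelliferyl-alpha-D-glucopyranoside (1 mM final) in 50 mM citrate/phosphate pH 5.0, 0.01% Tween-20; 40 min at 37 C. Stopped at pH 10; 4-MU fluorescence Ex 365/Em 440 nm; AC50 by Hill fit.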
aGal spleen mod = qHTS Assay for Inhibitors and Activators of Human alpha-Galactosidase From Spleen Homogenate; AID 2107, 2009; human spleen homogenate, 4MU-alpha-Gal fluorescence, 40 min; 240,000 tested, 0.008% active; Alpha-galactosidase A (Homo sapiens), P06280; Potency, µM (doses to about 80 µM), most hits filed as inhibitors
Target sequence (P06280 32-429 limits assumed): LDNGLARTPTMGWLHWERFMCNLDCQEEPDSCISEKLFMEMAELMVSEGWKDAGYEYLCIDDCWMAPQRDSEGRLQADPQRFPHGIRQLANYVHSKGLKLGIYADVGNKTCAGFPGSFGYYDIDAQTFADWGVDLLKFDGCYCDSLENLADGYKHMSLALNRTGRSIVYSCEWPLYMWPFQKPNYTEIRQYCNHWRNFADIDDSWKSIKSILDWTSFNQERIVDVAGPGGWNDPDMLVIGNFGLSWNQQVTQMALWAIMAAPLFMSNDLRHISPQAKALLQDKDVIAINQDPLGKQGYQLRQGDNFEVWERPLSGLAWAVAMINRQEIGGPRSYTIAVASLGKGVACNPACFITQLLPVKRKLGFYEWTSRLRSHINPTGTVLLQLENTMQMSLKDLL
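Human spleen homogenate (1 ug) was the enzyme source, with 4-methylumbelliferyl-alpha-D-galactopyranoside (1 mM final) in pH 5.0 citrate buffer with 0.01% Tween-20. Compounds were titrated; after 40 min at 37C, NaOH/glycine stop, 4-MU fluorescence read; AC50 from Hill fits.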
GLA inh pH 4.5 = qHTS Assay for Inhibitors of Human alpha-Galactosidase at pH 4.5; Alpha-galactosidase A (Homo sapiens), P06280; purified enzyme, 4-MU-alpha-Gal fluorescence, pH 4.5; activity change, negative = inhibition, % at 105 µM; 230,000 tested, under 10 active; AID 1467, 2008
GAA inhib = qHTS Assay for Inhibitors of Human alpha-Glucosidase as a Potential Chaperone Treatment of Pompe Disease; purified human GAA, 4-MU-alpha-glucoside fluorescence; Potency, µM (series often up to 76.9 µM), usual class: inhibitors; 200,000 tested, 0.005% active
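AC50 values come from Hill fits of compound titrations (up to 77 uM) against 4 nM human enzyme. Substrate 4-methylumbelliferyl-alpha-D-pyranoside at 400 uM, pH 5.0 citrate buffer, 20 min room temperature; fluorescence Ex 365/Em 440 after alkaline stop.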
Each line names hits and unclear results; the compound was inactive in the other large screens; ! = not active in a repeat. Rows were chosen to be rich in hits. Some 0.43% of all compounds tested hit in one or more screens of this group. Calls follow the shape of the dose curve; as a rule, active = well fitted curve in the direction sought with a large enough effect; inconclusive = small, poorly fitted or top-dose-only effect, or another doubt; inactive = no such curve, though single readings can be large; an effect the other way counts as inactive or inconclusive.

CC[C@@]1([C@@H]2O[C@@H]([C@H]3O[C@@](O)(CO)[C@H](C)C[C@@H]3C)C[C@@H]2C)CC[C@@H]([C@]2(C)CCC3(C[C@H](O)[C@@H](C)[C@@H]([C@@H](C)[C@@H](OC)[C@H](C)C(=O)O)O3)O2)O1 (some centres not stated)	none (no result: GAA glycogen mod, GLA inh pH 4.5, GAA inhib)
CCCCNc1nc(C)nc2c1nc(-c1ccccc1)n2C1CCN(Cc2ccccc2)C1 (configuration not stated)	none (no result: GAA glycogen mod, GAA inhib)
CCS(=O)(=O)CCSc1nc2ccccc2o1	none
Nc1cc(S(=O)(=O)c2ccc(O)c(N)c2)ccc1O	GAA glycogen mod 7.94µM (no result: GAA inhib)
CC1CCCC(NC(=O)Nc2cccs2)C1C (configuration not stated)	GAA glycogen mod 14µM
CCOC(=O)Cc1csc(NC(=O)Nc2ccc(OC(F)(F)F)cc2)n1	none
C=CCn1c(SCC(=O)c2ccc(O)c(O)c2)nnc1-c1cccnc1	GAA glycogen mod inconclusive (no result: GAA inhib)
O=C1CC(c2ccc(F)cc2)c2c(c3ccccc3[nH]c2=O)O1 (configuration not stated)	none (no result: N370S GC, aGlu spleen mod, aGal spleen mod, GLA inh pH 4.5, GAA inhib)
CC1CCC/C(=C\Nc2ccc(O)cc2)C1=O (configuration not stated)	GAA glycogen mod 14µM
COc1cc(OC)cc(-c2nnc3n2N=C(c2ccc(OC)cc2OC)CS3)c1	none (no result: GAA glycogen mod, GLA inh pH 4.5, GAA inhib)
CCc1ccc(C2C(C(=O)Nc3ccccc3OC)=C(C)Nc3nc(SCc4ccccc4)nn32)cc1 (configuration not stated)	none (no result: N370S GC, aGlu spleen mod, aGal spleen mod, GLA inh pH 4.5, GAA inhib)
CCN1C(=O)c2ccccc2Sc2ccc(C(=O)NCCCN3CCOCC3)cc21	none
O=[N+]([O-])c1ccc(N/N=C/c2ccc[nH]2)cc1	GAA glycogen mod 7.9µM (no result: N370S GC)
O=c1oc2ccccc2nc1/C=C(\O)c1ccc(Br)cc1	GAA glycogen mod inconclusive (no result: GAA inhib)
CCOC(=O)c1ccc(NC(=O)c2ccc3c(c2)CCN3S(=O)(=O)c2ccc(Cl)cc2)cc1	none (no result: N370S GC, aGlu spleen mod, aGal spleen mod, GLA inh pH 4.5, GAA inhib)
CCCn1c(=O)[nH]c2nc(-c3ccc(S(=O)(=O)O)cc3)[nH]c2c1=O	N370S GC inconclusive, aGal spleen mod inconclusive, GLA inh pH 4.5 inconclusive (no result: GAA glycogen mod, GAA inhib)
COC(=O)c1c(C)sc(-c2c(-c3ccc4c(c3)OCCO4)[nH]c3[nH]c(=O)[nH]c(=O)c23)c1O	GAA glycogen mod 25.1µM (no result: N370S GC, aGlu spleen mod, aGal spleen mod, GLA inh pH 4.5, GAA inhib)
NC(C(=O)O)(c1ccc(P(=O)(O)O)cc1)C1CC1 (configuration not stated)	none (no result: GAA glycogen mod, GLA inh pH 4.5, GAA inhib)
C[C@@H]1CC2C3CCC4=CC(=O)C=CC4(C)[C@@]3(F)[C@@H](O)CC2(C)[C@@]1(O)C(=O)CO (some centres not stated)	none (no result: GAA glycogen mod, GAA inhib)
COc1ccc(C(=O)N2CCN(Cc3cc(OC)c(O)c(OC)c3)CC2)cc1OC	GAA glycogen mod 20µM
Cc1cc(Nc2ccccc2)n(CCOC(=O)COc2ccccc2)n1	GAA glycogen mod 32µM, GAA inhib inconclusive
Oc1ccccc1N=Cc1ccc[nH]1	GAA glycogen mod 2.8µM
O=C(/C=C/c1ccc(O)cc1)c1ccc(O)cc1O	N370S GC 1.8µM!
c1ccc(-c2ccc3c(c2)NCCN3)cc1	GAA glycogen mod 8.9µM (no result: GAA inhib)
CCc1cccc(C)c1Nc1c(-c2cccc(O)c2)nc2sccn12	GAA glycogen mod 35µM (no result: N370S GC, aGlu spleen mod, aGal spleen mod, GLA inh pH 4.5, GAA inhib)
Clc1ccc(Sc2cc(Cl)c(Cl)cc2Cl)cc1	none (no result: GAA glycogen mod, GLA inh pH 4.5, GAA inhib)
